Results on 36 molecules are retold here after PubChem BioAssay (NCATS).

Molecules are shown by their SMILES. Where “and” joins values, the source holds several entries; their conditions need not be identical. Equal values may be shown once. Inconclusive results are not listed. Values without a mark were called inactive. Calls of active or inactive are those of the source. The call rests on the fitted dose curve; in most records, active means well fitted inhibition curve with a large enough effect; inconclusive means small, poorly fitted or top-dose-only effect; inactive means flat fitted curve, though single readings scatter.
On the % scale 0 is the no-effect control and ±100 the full control effect; potency means the concentration at half of the fitted maximal effect.

The first test deals with HEK293. Kind of test: Cytotoxic Profiling of Annotated Libraries Using Quantitative High-Throughput Screening (AID 1296008). Further: nearly all actives have a fitted effect of over 60% in size. Particulars: Five cell lines viability, CellTiter-Glo ATP luminescence, 48-72 h; max response: stronger effect = lower value. An outline of the steps:
(§1)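 Compounds were pin-transferred onto cells and incubated 48 or 72 hr at 37 degree Celsius, 95% humidity. CellTiter-Glo was added, plates sat 10 min at room temperature, then ATP-coupled luminescence was imaged as the viability read-out.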
On the technique in general: Cellular ATP, detected with luciferase, serves as a proxy for viable cell number.
For `C[n+]1c2cc(N)ccc2cc2ccc(N)cc21` (tested in a mixture with another compound), the Potency was 3.35 µM (active).

Consider `Cc1ccccc1C(=O)Nc1ccc(C(=O)N2CCCC(N(C)C)c3ccccc32)cc1` (stereo not given), for which the Potency is 3.35 µM (active) and 5.8 µM (active).

For `COc1cccc2c1C(=O)c1c(O)c3c(c(O)c1C2=O)C[C@@](O)(C(C)=O)C[C@@H]3O[C@H]1C[C@H](N)[C@H](O)[C@H](C)O1`, the Potency was 0.0473 µM (active).

On to `CCCCCCCCCCCCCCCC[N+](C)(C)CC`, for which the Potency is 2.99 µM (active).

Consider `CCCCCCC[N+](CC)(CC)CCCCc1ccc(Cl)cc1`, for which the Potency was 6.68 µM (active).

On to `CN(C)C(=S)SC(=S)N(C)C`, for which the Potency is 5.96 µM (active).

As for `CC1(C)O[C@@H]2C[C@H]3[C@@H]4C[C@H](F)C5=CC(=O)C=C[C@]5(C)[C@H]4[C@@H](O)C[C@]3(C)[C@]2(C(=O)CO)O1`, the max response was -23.8%.

Another test deals with HaCat. The test is described as above. Particulars: Five cell lines viability, CellTiter-Glo ATP luminescence, 48-72 h; max response: stronger effect = lower value. In short, it runs like this:
as §1
As to `CC(=O)c1ccc2c(c1)N(CCCN1CCC(CCO)CC1)c1ccccc1S2`, the molecule was called inactive.

On to `COc1cc2c(cc1OC)C(C(C(=O)N(CCc1ccc(OC)c(OC)c1OC)CCc1ccc(OC)c(OC)c1OC)c1ccccc1)=NCC2` (stereo not given), for which the molecule was called inactive.

Turning to `C[C@H]1C[C@H]2[C@@H]3CCC4=CC(=O)C=C[C@]4(C)[C@@]3(Cl)[C@@H](O)C[C@]2(C)[C@@]1(O)C(=O)CO`, the max response was -6.93%.

`CCCCOc1ccc(OCCCN2CCOCC2)cc1`: the max response was -3.82%.

For `CC(=O)[C@H]1CC[C@H]2[C@@H]3C[C@H](C)C4=CC(=O)CC[C@]4(C)[C@H]3[C@@H](O)C[C@]12C`, the max response is -3.2%.

For the molecule `O=C(OCC(O)CO)c1ccccc1Nc1ccnc2cc(Cl)ccc12` (stereo not given), the max response is -6.51%.

Take `CC(=O)N/N=C/c1ccc([N+](=O)[O-])o1`: the molecule was called inactive.

For `COc1cc2c(cc1OC)[C@@H]1CC(=O)[C@@H](CC(C)C)CN1CC2`, the max response was -0.956%.

Consider `C=C1C[C@H]2[C@@H]3C=C(C)C4=CC(=O)CC[C@]4(C)[C@H]3CC[C@]2(C)[C@@]1(OC(C)=O)C(C)=O`, for which the max response is -2.22%.

On to `CN(C)CCCOc1nn(Cc2ccccc2)c2ccccc12`, for which the max response was 3.55%.

In the case of `CC(=O)Oc1ccc(C(c2ccc(OC(C)=O)cc2)c2ccccn2)cc1`, the max response is -0.175%.

Regarding `C=C1C(=C/C=C2\CCC[C@]3(C)[C@@H]([C@H](C)/C=C/[C@@H](O)C4CC4)CC[C@@H]23)C[C@@H](O)C[C@@H]1O`, the molecule was called inactive.

Take `CN(C/C=C/c1ccccc1)Cc1cccc2ccccc12`: the Potency is 21.1 µM (active).

`OC(CCN1CCCCC1)(c1ccccc1)c1ccccc1`: the result was inactive.

As to `CN1CCC(=C2c3ccccc3Sc3ccccc32)CC1`, the molecule was called inactive.

Turning to `CC1(C)O[C@@H]2C[C@H]3[C@@H]4CCC5=CC(=O)CC[C@]5(C)[C@@]4(F)[C@@H](O)C[C@]3(C)[C@]2(C(=O)CCl)O1`, the molecule was called inactive.

For `c1ccc(OCc2ccc(CCCN3CCOCC3)cc2)cc1`, the max response was 1.82%.

As for `COC1=CC(=O)C[C@@H](C)[C@]12Oc1c(Cl)c(OC)cc(OC)c1C2=O`, the Potency was 23.7 µM (active).

With `CCCCCCCCCCCCCCCC[N+](C)(C)CC`, the Potency is 5.96 µM (active).

For the molecule `O=C1[C@H]2CCCC[C@H]2C(=O)N1CCCCN1CCN(c2nsc3ccccc23)CC1`, the max response is -5.6%.

Turning to `CCOC(=O)[C@H](CCc1ccccc1)N[C@@H](C)C(=O)N1Cc2ccccc2C[C@H]1C(=O)O`, the call was inactive.

As to `C=C(CC)C(=O)c1ccc(OCC(=O)O)c(Cl)c1Cl`, the max response is -11.5%.

`Oc1ccc(Cl)c2cccnc12`: the molecule was called inactive.

As for `C/C=C(/C(=C/C)c1ccc(O)cc1)c1ccc(O)cc1`, the max response is -0.716%.

As to `C[C@@H]1C[C@H]2[C@@H]3CCC4=CC(=O)C=C[C@]4(C)[C@@]3(F)[C@@H](O)C[C@]2(C)[C@H]1C(=O)CO`, the max response was -8.02%.

Take `c1ccc(CNCCNCc2ccccc2)cc1`: the call was inactive.

`CCCCCC=CCC=CCCCCCCCC(=O)OCC`: the molecule was classed as inactive.

In the case of `COc1ccc(CN2CCN(C(c3ccc(F)cc3)c3ccc(F)cc3)CC2)c(OC)c1OC`, the max response is -19.9% and the molecule was called inactive.

For `CN(C)CC/C=C1\c2ccccc2Sc2ccc(Cl)cc21`, the molecule was called inactive.

As to `CCN(CCCc1ccccc1)CCCc1ccccc1`, the max response was 0.9%.

The next test relates to KB-3-1. Described as above. The settings on record: Five cell lines viability, CellTiter-Glo ATP luminescence, 48-72 h; max response: stronger effect = lower value. An outline of the steps:
as §1
Regarding `CC(=O)c1ccc2c(c1)N(CCCN1CCC(CCO)CC1)c1ccccc1S2`, the max response is -5.25%.

In the case of `COc1cc2c(cc1OC)C(C(C(=O)N(CCc1ccc(OC)c(OC)c1OC)CCc1ccc(OC)c(OC)c1OC)c1ccccc1)=NCC2` (stereo not given), the max response is 28%.

As to `C[C@H]1C[C@H]2[C@@H]3CCC4=CC(=O)C=C[C@]4(C)[C@@]3(Cl)[C@@H](O)C[C@]2(C)[C@@]1(O)C(=O)CO`, the max response was 6.92%.

Regarding `CCCCOc1ccc(OCCCN2CCOCC2)cc1`, the max response was 3.23%.

In the case of `CC(=O)[C@H]1CC[C@H]2[C@@H]3C[C@H](C)C4=CC(=O)CC[C@]4(C)[C@H]3[C@@H](O)C[C@]12C`, the max response was 30.5%.

In the case of `O=C(OCC(O)CO)c1ccccc1Nc1ccnc2cc(Cl)ccc12` (stereo not given), the max response was 1.57%.

`CC(=O)N/N=C/c1ccc([N+](=O)[O-])o1`: the max response was -2.33%.

In the case of `COc1cc2c(cc1OC)[C@@H]1CC(=O)[C@@H](CC(C)C)CN1CC2`, the max response is 20.8%.

`C=C1C[C@H]2[C@@H]3C=C(C)C4=CC(=O)CC[C@]4(C)[C@H]3CC[C@]2(C)[C@@]1(OC(C)=O)C(C)=O`: the max response is 17.3%.

As for `CN(C)CCCOc1nn(Cc2ccccc2)c2ccccc12`, the max response was -14.4% and -24.2%.

On to `CC(=O)Oc1ccc(C(c2ccc(OC(C)=O)cc2)c2ccccn2)cc1`, for which the max response was -5.6%.

Regarding `C=C1C(=C/C=C2\CCC[C@]3(C)[C@@H]([C@H](C)/C=C/[C@@H](O)C4CC4)CC[C@@H]23)C[C@@H](O)C[C@@H]1O`, the max response is 29.7%.

Turning to `CN(C/C=C/c1ccccc1)Cc1cccc2ccccc12`, the max response is 4.5%.

On to `OC(CCN1CCCCC1)(c1ccccc1)c1ccccc1`, for which the max response was 16.8%.

As to `Cc1ccccc1C(=O)Nc1ccc(C(=O)N2CCCC(N(C)C)c3ccccc32)cc1` (stereo not given), the Potency is 7.31 µM (active).

As to `CN1CCC(=C2c3ccccc3Sc3ccccc32)CC1`, the max response was -16.3%.

With `CC1(C)O[C@@H]2C[C@H]3[C@@H]4CCC5=CC(=O)CC[C@]5(C)[C@@]4(F)[C@@H](O)C[C@]3(C)[C@]2(C(=O)CCl)O1`, the max response was 33.4%.

With `c1ccc(OCc2ccc(CCCN3CCOCC3)cc2)cc1`, the max response was 2.12%.

Take `COC1=CC(=O)C[C@@H](C)[C@]12Oc1c(Cl)c(OC)cc(OC)c1C2=O`: the max response was -57.5%.

For the molecule `O=C1[C@H]2CCCC[C@H]2C(=O)N1CCCCN1CCN(c2nsc3ccccc23)CC1`, the max response was 2.4%.

Take `CCCCCCC[N+](CC)(CC)CCCCc1ccc(Cl)cc1`: the max response was -16.1%.

Consider `CN(C)C(=S)SC(=S)N(C)C`, for which the max response is 31.5%.

Take `CCOC(=O)[C@H](CCc1ccccc1)N[C@@H](C)C(=O)N1Cc2ccccc2C[C@H]1C(=O)O`: the max response is 21.9%.

Take `C=C(CC)C(=O)c1ccc(OCC(=O)O)c(Cl)c1Cl`: the max response is -0.176%.

Consider `Oc1ccc(Cl)c2cccnc12`, for which the max response is -11.9%.

With `C/C=C(/C(=C/C)c1ccc(O)cc1)c1ccc(O)cc1`, the max response was -11.5%.

With `C[C@@H]1C[C@H]2[C@@H]3CCC4=CC(=O)C=C[C@]4(C)[C@@]3(F)[C@@H](O)C[C@]2(C)[C@H]1C(=O)CO`, the max response is 11.3%.

For the molecule `c1ccc(CNCCNCc2ccccc2)cc1`, the max response is -3.68%.

On to `CCCCCC=CCC=CCCCCCCCC(=O)OCC`, for which the max response is -4.13%.

With `COc1ccc(CN2CCN(C(c3ccc(F)cc3)c3ccc(F)cc3)CC2)c(OC)c1OC`, the max response is 6.7%.

Turning to `CN(C)CC/C=C1\c2ccccc2Sc2ccc(Cl)cc21`, the max response was -2.56%.

Turning to `CCN(CCCc1ccccc1)CCCc1ccccc1`, the max response was -18.5%.
